The source of these data is PubChem BioAssay (NCI).

This is part of a sample that, as a whole, favours compounds with a hit. Of some 83,000 tested, about 20% had one in any assay.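 Treatment: one concentration, 48 hours, 96-well format. Scoring: percent growth, with anything below 10 considered active.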 The source made the active and inactive calls.

The test relates to COLO 205 colon. The experiment in a line: NCI-60 one-dose screen, 48 h (100 = growth as untreated, 0 = no growth, -100 = all killed). The settings on record: 10 µM unless noted. As for the experimental part: Cells are grown in 96 well plates and exposed to the test compound for 48 hours. Compounds are tested at a single concentration, which is 10^-5 M for most compounds. The reported endpoint is percent growth (GI% or GIPRCNT), where numbers from 0 - 100% represent growth inhibition, and numbers from -100% - 0 represent cell death. For example, a value of 40 represents 60% growth inhibition. A value of 0 means no net growth occurred over the course of the experiment. A value of -40 indicates 40% of cells at the beginning of the experiment died by the end of the experiment. A value of -100 means all cells are dead at the end of the experiment.
NCI-60 Human Tumor Cell Lines Screen was performed using the standard one-dose NCI protocol, which is described in more detail at https://dtp.cancer.gov/discovery_development/nci-60/default.htm.
Compounds with GIPRCNT values below 10 were considered active. Activity score was based on GIPRCNT using the following formula: […]
Score is 0 for GIPRCNT values of 100 or above, 50 for GIPRCNT values of 0, and 100 for GIPRCNT values of -100.
With `COc1ccc(CNC(=O)c2c(C)n([O-])c3ccc(OC)cc3[n+]2=O)cc1`, the growth is 108% (inactive).
Then `Cn1ccnc1C(=O)/C=C/c1ccc(C(=O)Nc2nc3ccccc3[nH]2)cc1`, with 55.1% (inactive); and `Cn1cc(NC(=O)Nc2cc(C(=O)O)n(C)c2)cc1C(=O)O`, with 113% (inactive).
To `COc1c(Br)cc(C(c2cc(Br)c(OC)c(Br)c2)c2ccccc2C(=O)O)cc1Br` belongs 110% (inactive); to `C[C@H](C(=O)N[C@@H](Cc1ccc(-c2ccccc2)cc1)C(=O)NC1CC(C)(C)N(C)C(C)(C)C1)c1ccc(-c2ccccc2)c(F)c1`, -69.6% (active).
Then `COc1ccc(C2=NN(C(N)=S)C(c3ccc4c(c3)OCO4)C2)cc1` (stereo not given), with 56.5% (inactive).
As to `Cc1[nH]cnc1/C=C1\SC(N2CCCCC2)=NC1=O`, the growth is 114% (inactive).
Take `O=C(Nc1ccccc1S)c1ccccc1`: the growth was 119% (inactive).
Then `CC(C)Cn1cnc2c(NCn3nc(-c4cc(Cl)cc(Cl)c4Cl)n(/N=C/c4ccc(Cl)cc4)c3=S)nc3ccccc3c21`, with 94.6% (inactive); and `C/C=C(/C(=C/C)c1ccc(O)cc1)c1ccc(O)cc1`, with 73.9% (inactive); and `N#Cc1ccc(-c2csc(Nc3ccc4nc5n(c(=O)c4c3)CCC5)n2)cc1`, with 109% (inactive).
To `OCCCc1n(Cc2ccc3ccccc3c2)c2ccccc2[n+]1Cc1ccc2ccccc2c1` belongs -58.9% (active).
With `CN(C)CCCN=c1cc2c(=O)n(CCCN(C)C)c(=O)c3c(NCCCN(C)C)cc4c(O)n(CCCN(C)C)c(=O)c1c4c3-2`, the growth is -56.6% (active).
To `CCOC(=O)Nc1cc(-c2ccc(C)c(NS(C)(=O)=O)c2)nn2c(C)nnc12` belongs 3.41% (active).
Then `O=c1c2ccccc2c2nccn2c2cc(Cl)ccc12`, with 112% (inactive); and `COc1ccc(C2CC(c3ccc(Nc4ccnc5cc(Cl)ccc45)cc3)=NN2C(C)=O)cc1` (stereo not given), with 96% (inactive).
In the case of `O=Nc1c2cccnc2n2nnc3ccc(Cl)cc3c12`, the growth is -5.58% (active).
As to `CCOC(=O)c1sc(NC(=O)COc2cccc(/C=C3\Cc4ccc(Cl)cc4C3=O)c2)nc1C`, the growth was 116% (inactive).
Then `COc1ccc(-c2cc(-c3cccnc3)nc(S(=O)(=O)CC(=O)Nc3ccc(C)cc3)c2C#N)cc1OC`, with 96.5% (inactive).
To `C[C@]12CC[C@H](O)CC1=CC[C@@H]1[C@@H]2CC[C@]2(C)C(c3cccnc3)=CC[C@@H]12` belongs 95.1% (inactive).
To `COC(=O)C1(NC(=O)CNC(=O)OCc2ccccc2)CCCC1` belongs 125% (inactive); to `O=C(CNc1ccc2c(c1)C(=O)c1ccccc1C2=O)Nc1ccc2c(c1)C(=O)c1ccccc1C2=O`, -89% (active).
For `O=C1C(=O)c2c(nc3ccc(Cl)cn23)-c2ccccc21`, the growth was -100% (active).
Turning to `O=C(N/N=C/c1ccc(Cl)cc1Cl)c1ccccc1Nc1cccc(C(F)(F)F)c1`, the growth was 109% (inactive).
Turning to `Cc1cccc2nnc(-c3ccccc3)n12`, the growth was 118% (inactive).
To `CN1C(=O)C(C2=NN(C=O)C(c3ccc(F)cc3)C2)C(=O)N(C)C1=O` (stereo not given) belongs 104% (inactive).
`CCN(CC)c1ccc(N=C2C=CC(=O)C=C2NC(C)=O)cc1`: the growth was 96.8% (inactive).
For the molecule `O=C(CC1Sc2ccccc2NC1=O)NNc1cccc(Cl)c1Cl` (stereo not given), the growth is 82.2% (inactive).
Then `CCN(CC)c1ccc(/C=C/C(=O)c2cccc(NS(C)(=O)=O)c2)cc1`, with 62.3% (inactive); and `CC(=O)/C(=C/c1ccc(Cl)cc1)C(=O)c1ccccc1`, with 111% (inactive).
With `O=[N+]([O-])c1ccc2[nH]cc(-c3c4ccccc4cc4[nH]c5ccc([N+](=O)[O-])cc5c34)c2c1`, the growth is 14% (inactive).
Then `CCOC(=O)c1cnc2c(C)cc(C)cc2c1NCCCN(C)C`, with 17.4% (inactive); and `O=C(O)c1ccc(CNS(=O)(=O)c2ccc3ccccc3c2)cc1`, with 105% (inactive); and `CC[C@@H](C)/C=C(C)/C=C/C(O)=C1\C(=O)N[C@@H](Cc2ccc(OC(=O)[C@@](OC)(c3ccccc3)C(F)(F)F)cc2)C1=O`, with 118% (inactive).
As to `O=Cc1ncc(-c2ccc(C(F)(F)F)cc2)c(NC2CCCCCC2)n1`, the growth was -60.5% [100 µM] (active).
To `COc1cc(-c2nc3sc4c(c3c(=O)[nH]2)CCCCCC4)cc(OC)c1OC` belongs -24.2% (active); to `Nc1nc2c(c(=O)[nH]1)C1(C(=O)Nc3ccccc31)c1c(nc(N)[nH]c1=O)N2`, 102% (inactive).
On to `CC[C@@H](C)/C=C(C)/C=C/C(=O)c1c(O)c(-c2ccc(O)cc2)cn(OC2CC(=O)CCC(C)OC(=O)CC2O)c1=O` (stereo not given in full), for which the growth was 67.8% (inactive).
Regarding `Cc1ccc(S(=O)(=O)N2CCN(C(=O)CSc3nc4ccc(C)cc4[nH]3)CC2)cc1`, the growth is 143% (inactive).
Then `CSc1nc2nc3c(nc2c(=O)n1C)C(=O)c1ccccc1C3=O`, with -86.2% (active).
